# Measurements published in PubChem BioAssay (EPA / NIEHS).
# Inconclusive results are not listed. Calls of active or inactive are those of the source. Rule for the calls, unless noted: active = hit-call score of the fitted dose curve at least 0.9, where 1 is the maximum; inactive = score below 0.9.
# What was measured:
# [1] = ATG_DR4_LXR_CIS: Attagene CIS-FACTORIAL HepG2 Assay for human Liver X Receptor (LXR), DR4 submotif (AID 2282929); conditions: HepG2 Attagene DR4 cis-reporter, mRNA transcription; actives raise or lower the signal
# Method in brief: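 Total RNA from 24 h-treated, MRTU-transfected HepG2 cells underwent reverse transcription, PCR, fluorescent primer extension and restriction digestion before capillary electrophoresis. Both increases and decreases in reporter signal were fitted against DMSO.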
# [2] = ATG_Ets_CIS: Attagene CIS-FACTORIAL HepG2 Assay for human Erythroblast Transformation Specific (ETS) (AID 2282941); conditions: HepG2 ETS cis-reporter transcription, actives raise or lower the signal
# Method in brief: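 Multiplexed reporter transcript profiling: HepG2, 24 h treatment, total RNA to cDNA, PCR, 6-FAM labelling, HpaI cut, capillary electrophoresis. Gain- or loss-of-signal fitted against DMSO.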
# [3] = biological target: Heat shock factor protein 1 (Homo sapiens) (UniProt Q00613); assay: ATG_HSE_CIS: Attagene CIS-FACTORIAL HepG2 Assay for human Heat Shock Transcription Factor 1 (HSE) (AID 2282953); conditions: HepG2 HSE cis-reporter, Attagene RNA transcription; actives raise or lower the signal
# Method in brief: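 HepG2 cells transfected with cis-promoter reporter units sensing endogenous transcription factor activity; reporter mRNA quantified 24 h post-dose by RT-PCR and capillary electrophoresis of 6-FAM-labelled products. Bidirectional fitting against DMSO.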
# [4] = biological target: Signal transducer and activator of transcription 3 (Homo sapiens) (UniProt P40763); assay: ATG_STAT3_CIS: Attagene CIS-FACTORIAL HepG2 Assay for human Signal Transducer and Activator of Transcription 3 (STAT3) (AID 2282963); conditions: HepG2, Attagene cis-factorial STAT3 reporter transcription; actives raise or lower the signal
# Method in brief: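 Readout: fluorescent reporter mRNA fragments resolved by capillary electrophoresis. Setup: HepG2 transfected with MRTUs reporting endogenous transcription-factor activity, dosed 24 h. Gain or loss of signal fitted bidirectionally against DMSO control.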
# [5] = ATG_TA_CIS: Attagene CIS-FACTORIAL HepG2 Assay for human TA Basal Promoter (AID 2282964); conditions: HepG2 Attagene CIS-factorial TA basal promoter reporter; actives raise or lower the signal
# Method in brief: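 HepG2 cells transiently transfected with multiple reporter units under cis promoter elements, reporting endogenous transcription factor activity; this endpoint tracks the TA basal promoter as background control. Reporter mRNA after 24 h dosing measured by RT-PCR/capillary electrophoresis; bidirectional fits versus DMSO.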
# [6] = ATG_TCF_b_cat_CIS: Attagene CIS-FACTORIAL HepG2 Assay for human T-Cell-Factor with beta-catenin (TCF/b-cat) (AID 2282965); conditions: HepG2 TCF/beta-catenin cis-reporter transcription, actives raise or lower the signal
# Method in brief: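 HepG2, transient MRTU transfection, cis-element-driven reporters (endogenous TFs). 24 h compound exposure. Readout: reporter mRNA by RT-PCR + 6-FAM primer extension, HpaI digest, capillary electrophoresis. Gain/loss fit vs DMSO baseline.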
# [7] = ATG_TAL_CIS: Attagene CIS-FACTORIAL HepG2 Assay for human TAL Basal Promoter (AID 2282966); conditions: HepG2 Attagene cis-factorial TAL promoter reporter; actives raise or lower the signal;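 note: background control endpoint measuring basal TAL promoter reporter mRNA not a specific factor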
# Method in brief: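 Human hepatoma HepG2 cells, transfected with promoter-regulated reporter units, were treated 24 h. Reporter transcript levels, measured through RT-PCR and capillary electrophoresis, were fitted for gain or loss relative to DMSO.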
# [8] = biological target: X-box-binding protein 1 (Homo sapiens) (UniProt P17861); assay: ATG_Xbp1_CIS: Attagene CIS-FACTORIAL HepG2 Assay for human X-box Binding Protein 1 (XBP1) (AID 2282972); conditions: HepG2 XBP1 cis-element reporter, Attagene multiplex; actives raise or lower the signal
# Method in brief: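 Human hepatoma HepG2, cis-element reporter system, 24 h treatment; mRNA quantified by RT-PCR/CE fluorescence; fit relative to DMSO.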
# [9] = biological target: Transcriptional activator Myb (Homo sapiens) (UniProt P10242); assay: ATG_Myb_CIS: Attagene CIS-FACTORIAL HepG2 Assay for human Myeloblastosis (Myb) Proto-Oncogene Transcription Factor (AID 2282986); conditions: HepG2 Attagene CIS-FACTORIAL Myb reporter transcription; actives raise or lower the signal
# Method in brief: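 After 24 h of compound dosing, total RNA from transfected HepG2 cells is reverse-transcribed and the reporter sequences amplified, labeled and separated by capillary electrophoresis. Values come from bidirectional fitting against DMSO.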
# [10] = ATG_NFI_CIS: Attagene CIS-FACTORIAL HepG2 Assay for human Nuclear Factor I (NFI) (AID 2282989); conditions: HepG2 cis-regulatory reporter, NFI response element transcription; actives raise or lower the signal
# Method in brief: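 Endogenous TF activity in HepG2 cells transiently transfected with cis-element-driven multiplexed reporter units, read 24 h after dosing. Reporter mRNA quantified by RT-PCR, 6-FAM labelling, HpaI digestion and capillary electrophoresis; bidirectional fit versus DMSO.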
# [11] = biological target: Myc proto-oncogene protein (Homo sapiens) (UniProt P01106); assay: ATG_Myc_CIS: Attagene CIS-FACTORIAL HepG2 Assay for human Myelocytomatosis (Myc) Proto-Oncogene Transcription Factor (AID 2282990); conditions: HepG2, Attagene cis-reporter transcription factor activity; actives raise or lower the signal
# Method in brief: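 Read-out: fluorescent reporter mRNA fragments resolved by capillary electrophoresis after RT-PCR. Human HepG2 liver cells carried transfected cis-element reporter units and were dosed for 24 h. Gain or loss of signal fitted relative to DMSO baseline.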
# [12] = ATG_NRF2_ARE_CIS: Attagene CIS-FACTORIAL HepG2 Assay for human Nuclear Factor Erythroid 2 Related Factor 2 (NFR2) response to Antioxidant Response Elements (ARE) (AID 2282992); conditions: HepG2 Attagene ARE/NRF2 reporter, transcription factor activity; actives raise or lower the signal;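 for AC50: reporter mRNA level measured by RT-PCR and capillary electrophoresis fluorescence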
# Method in brief: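 Fluorescence intensity of reporter-specific cDNA fragments, separated by capillary electrophoresis, reflects mRNA induction in transfected HepG2 cells at 24 h. Activity is fitted bidirectionally, DMSO serving as baseline.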
# [13] = ATG_Oct_MLP_CIS: Attagene CIS-FACTORIAL HepG2 Assay for human Octamer-Binding Transcription Factor (Oct) (AID 2282993); conditions: HepG2 Attagene cis-factorial Oct reporter, mRNA; actives raise or lower the signal
# Method in brief: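 HepG2 cells transiently transfected with cis-element-driven reporter transcription units (endogenous TF activity); 24 h compound exposure. Reporter mRNA quantified by RT-PCR, 6-FAM labelling, HpaI digestion and capillary electrophoresis; bidirectional fit versus DMSO baseline.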
# [14] = biological target: Cellular tumor antigen p53 (Homo sapiens) (UniProt P04637); assay: ATG_p53_CIS: Attagene CIS-FACTORIAL HepG2 Assay for human p53 Transcription Factor (AID 2282994); conditions: HepG2 p53 cis-element reporter, Attagene mRNA; actives raise or lower the signal
# Method in brief: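 Transiently transfected HepG2 (multiple cis reporter transcription units); exposure 24 h; reporter RNA via RT-PCR, 6-FAM extension, 2 h HpaI digest at 37 C, CE detection; DMSO baseline.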
# [15] = biological target: Nuclear receptor subfamily 1 group I member 2 (Homo sapiens) (UniProt O75469); assay: ATG_PXR_TRANS: Attagene TRANS-FACTORIAL HepG2 Assay for human Pregnane X Receptor (PXR) (AID 2283008; active = hit-call score of the fitted dose curve at least 0.9, where 1 is the maximum)
# Method in brief: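 Transient HepG2 transfectants carrying multiplexed reporter transcription units; PXR activity read through a Gal4 chimera. 24 h exposure. RT-PCR/CE fluorescence; upward curve fit referenced to DMSO.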
# [16] = ATG_XTT_Cytotoxicity: Cytotoxicity Assessment in the Attagene TRANS-FACTORIAL HepG2 Assay (AID 2283584; active = hit-call score of the fitted dose curve at least 0.9, where 1 is the maximum)
# Method in brief: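 24 h chemical exposure of reporter-transfected HepG2; XTT signal loss vs DMSO indicates cytotoxicity.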
# [17] = ATG_CRE_CIS: Attagene CIS-FACTORIAL HepG2 Assay for human cAMP Responsive Element (CRE) binding protein 3 (AID 2282926); conditions: HepG2 CRE cis-reporter, Attagene multiplexed mRNA; actives raise or lower the signal
# Method in brief: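 Liver-derived HepG2, transfected with a CRE-containing reporter panel, exposed 24 h; transcript levels sized and quantified by capillary electrophoresis of labelled amplicons; signal changes either way referenced to vehicle.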
# [18] = biological target: Hypoxia-inducible factor 1-alpha (Homo sapiens) (UniProt Q16665); assay: ATG_HIF1a_CIS: Attagene CIS-FACTORIAL HepG2 Assay for human Hypoxia Inducible Factor 1 (HIF1A) (AID 2282951); conditions: HepG2 Attagene cis-factorial HIF1a reporter transcription; actives raise or lower the signal
# Method in brief: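 After 24 h chemical exposure of reporter-transfected HepG2 cells, reporter cDNA was PCR-amplified, labelled by 6-FAM primer extension (2 min 95 C, 20 s 68 C, 10 min 72 C), HpaI-cut (2 h, 37 C) and analysed by CE.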
# [19] = biological target: Paired box protein Pax-6 (Homo sapiens) (UniProt P26367); assay: ATG_Pax6_CIS: Attagene CIS-FACTORIAL HepG2 Assay for human Paired Box 6 (PAX6) (AID 2282956); conditions: HepG2 CIS-FACTORIAL PAX6 reporter transcription, RNA readout; actives raise or lower the signal
# Method in brief: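 Values derive from bidirectional curve fitting of reporter mRNA signal relative to DMSO. HepG2 cells bearing transfected cis-regulated MRTUs were exposed for 24 h; transcripts were read by RT-PCR and capillary electrophoresis.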
# [20] = ATG_AP_1_CIS: Attagene CIS-FACTORIAL HepG2 Assay for human Activator Protein 1 (AP-1) (AID 2282931); conditions: HepG2 Attagene cis-factorial AP-1 reporter mRNA; actives raise or lower the signal
# Method in brief: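 HepG2, transient cis-reporter transfection; 24 h; readout RT-PCR/CE fluorescence; DMSO baseline, gain and loss fitted.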
# Paired box protein Pax-6 (Homo sapiens), sequence (P26367 whole entry, looked up): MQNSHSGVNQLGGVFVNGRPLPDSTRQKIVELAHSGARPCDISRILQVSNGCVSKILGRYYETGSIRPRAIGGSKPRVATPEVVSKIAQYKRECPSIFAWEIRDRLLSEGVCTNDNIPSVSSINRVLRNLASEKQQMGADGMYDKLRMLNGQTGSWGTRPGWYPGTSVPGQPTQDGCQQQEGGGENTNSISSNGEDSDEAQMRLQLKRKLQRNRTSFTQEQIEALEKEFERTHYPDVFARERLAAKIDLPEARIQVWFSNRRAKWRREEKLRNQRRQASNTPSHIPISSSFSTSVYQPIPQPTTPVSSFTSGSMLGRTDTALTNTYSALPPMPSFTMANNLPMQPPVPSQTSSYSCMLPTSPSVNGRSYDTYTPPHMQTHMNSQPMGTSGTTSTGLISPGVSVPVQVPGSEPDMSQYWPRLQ
# Cellular tumor antigen p53 (Homo sapiens), sequence (P04637 whole entry, looked up): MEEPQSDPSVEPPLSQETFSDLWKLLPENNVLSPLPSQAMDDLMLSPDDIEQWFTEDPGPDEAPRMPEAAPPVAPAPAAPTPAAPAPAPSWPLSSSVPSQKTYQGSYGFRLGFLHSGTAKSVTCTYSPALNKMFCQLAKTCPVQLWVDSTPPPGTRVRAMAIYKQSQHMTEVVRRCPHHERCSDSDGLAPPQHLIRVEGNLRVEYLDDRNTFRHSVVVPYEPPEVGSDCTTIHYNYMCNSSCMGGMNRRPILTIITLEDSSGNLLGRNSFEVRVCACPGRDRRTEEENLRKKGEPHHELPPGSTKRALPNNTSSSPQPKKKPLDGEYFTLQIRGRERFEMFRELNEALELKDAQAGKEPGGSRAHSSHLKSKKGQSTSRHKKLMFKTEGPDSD
# Transcriptional activator Myb (Homo sapiens), sequence (P10242 whole entry, looked up): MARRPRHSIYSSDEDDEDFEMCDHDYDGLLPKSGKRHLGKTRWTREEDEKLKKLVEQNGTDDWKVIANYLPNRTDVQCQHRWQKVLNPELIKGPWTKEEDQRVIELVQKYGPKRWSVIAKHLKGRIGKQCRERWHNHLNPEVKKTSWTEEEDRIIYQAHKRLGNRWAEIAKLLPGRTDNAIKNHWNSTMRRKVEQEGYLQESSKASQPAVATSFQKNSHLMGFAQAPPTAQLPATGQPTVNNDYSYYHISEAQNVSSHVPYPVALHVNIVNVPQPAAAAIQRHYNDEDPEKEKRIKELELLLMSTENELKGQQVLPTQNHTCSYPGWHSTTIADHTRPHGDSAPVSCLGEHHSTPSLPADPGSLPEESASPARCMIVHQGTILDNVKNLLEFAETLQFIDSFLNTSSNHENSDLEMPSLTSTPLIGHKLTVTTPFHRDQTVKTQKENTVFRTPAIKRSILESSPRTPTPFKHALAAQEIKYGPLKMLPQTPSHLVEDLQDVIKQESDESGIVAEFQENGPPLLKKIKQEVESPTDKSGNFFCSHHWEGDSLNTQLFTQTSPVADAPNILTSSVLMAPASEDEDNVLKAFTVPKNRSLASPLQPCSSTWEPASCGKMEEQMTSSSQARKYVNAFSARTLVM
# X-box-binding protein 1 (Homo sapiens), sequence (P17861 whole entry, looked up): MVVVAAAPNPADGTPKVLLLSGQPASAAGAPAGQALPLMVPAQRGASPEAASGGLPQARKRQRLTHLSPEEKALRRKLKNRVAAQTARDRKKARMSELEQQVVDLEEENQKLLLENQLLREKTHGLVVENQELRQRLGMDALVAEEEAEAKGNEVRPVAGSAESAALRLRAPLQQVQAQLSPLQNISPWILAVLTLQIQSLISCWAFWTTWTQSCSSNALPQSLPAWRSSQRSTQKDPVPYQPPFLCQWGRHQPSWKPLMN
# Heat shock factor protein 1 (Homo sapiens), sequence (Q00613 whole entry, looked up): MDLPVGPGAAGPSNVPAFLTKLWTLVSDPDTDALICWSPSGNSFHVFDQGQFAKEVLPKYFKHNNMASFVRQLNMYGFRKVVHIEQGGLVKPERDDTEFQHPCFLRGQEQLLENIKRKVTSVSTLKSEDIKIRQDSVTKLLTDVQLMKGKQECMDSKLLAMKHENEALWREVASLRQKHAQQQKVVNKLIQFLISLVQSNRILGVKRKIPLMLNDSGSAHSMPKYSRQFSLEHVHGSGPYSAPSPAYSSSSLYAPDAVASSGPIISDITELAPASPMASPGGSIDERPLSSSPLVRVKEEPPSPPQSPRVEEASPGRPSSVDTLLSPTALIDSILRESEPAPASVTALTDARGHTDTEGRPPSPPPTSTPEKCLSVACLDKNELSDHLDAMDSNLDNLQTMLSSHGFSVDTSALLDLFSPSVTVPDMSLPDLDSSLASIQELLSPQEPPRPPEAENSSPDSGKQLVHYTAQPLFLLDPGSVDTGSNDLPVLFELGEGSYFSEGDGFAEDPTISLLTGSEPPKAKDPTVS
# Nuclear receptor subfamily 1 group I member 2 (Homo sapiens), sequence (O75469 whole entry, looked up, the tested form may be a part): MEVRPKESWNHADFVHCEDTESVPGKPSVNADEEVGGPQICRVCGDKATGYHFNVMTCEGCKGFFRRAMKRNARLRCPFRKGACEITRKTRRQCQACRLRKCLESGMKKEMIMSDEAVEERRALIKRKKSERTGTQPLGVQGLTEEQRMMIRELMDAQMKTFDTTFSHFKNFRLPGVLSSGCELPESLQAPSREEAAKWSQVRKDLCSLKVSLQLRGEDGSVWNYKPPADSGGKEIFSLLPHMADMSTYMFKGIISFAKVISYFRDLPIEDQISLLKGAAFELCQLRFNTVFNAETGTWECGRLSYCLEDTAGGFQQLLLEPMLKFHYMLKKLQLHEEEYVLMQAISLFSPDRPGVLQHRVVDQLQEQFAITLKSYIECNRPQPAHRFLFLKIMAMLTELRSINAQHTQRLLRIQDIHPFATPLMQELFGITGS
# Hypoxia-inducible factor 1-alpha (Homo sapiens), sequence (Q16665 whole entry, looked up): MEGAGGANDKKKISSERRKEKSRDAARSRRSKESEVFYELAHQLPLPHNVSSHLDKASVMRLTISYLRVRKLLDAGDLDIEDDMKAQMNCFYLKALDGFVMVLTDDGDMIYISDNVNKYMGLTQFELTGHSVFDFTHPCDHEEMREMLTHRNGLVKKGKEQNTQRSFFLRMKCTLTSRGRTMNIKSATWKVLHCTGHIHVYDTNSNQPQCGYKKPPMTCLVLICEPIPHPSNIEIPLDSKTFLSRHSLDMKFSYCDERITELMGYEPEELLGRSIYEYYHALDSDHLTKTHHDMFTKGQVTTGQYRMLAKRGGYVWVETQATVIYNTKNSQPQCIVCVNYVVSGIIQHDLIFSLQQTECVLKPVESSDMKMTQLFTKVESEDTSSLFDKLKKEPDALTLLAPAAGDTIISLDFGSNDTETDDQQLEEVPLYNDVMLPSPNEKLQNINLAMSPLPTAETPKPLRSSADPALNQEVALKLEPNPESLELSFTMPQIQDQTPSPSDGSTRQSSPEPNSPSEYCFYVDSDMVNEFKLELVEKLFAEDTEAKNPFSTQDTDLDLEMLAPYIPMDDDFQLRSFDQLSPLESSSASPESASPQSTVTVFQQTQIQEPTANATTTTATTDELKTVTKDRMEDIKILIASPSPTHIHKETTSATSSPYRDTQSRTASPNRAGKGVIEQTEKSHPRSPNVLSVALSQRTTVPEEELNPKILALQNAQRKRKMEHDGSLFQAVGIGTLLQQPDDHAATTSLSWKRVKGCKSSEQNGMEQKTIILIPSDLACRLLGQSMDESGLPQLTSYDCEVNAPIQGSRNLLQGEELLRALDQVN
# Signal transducer and activator of transcription 3 (Homo sapiens), sequence (P40763 whole entry, looked up, the tested form may be a part): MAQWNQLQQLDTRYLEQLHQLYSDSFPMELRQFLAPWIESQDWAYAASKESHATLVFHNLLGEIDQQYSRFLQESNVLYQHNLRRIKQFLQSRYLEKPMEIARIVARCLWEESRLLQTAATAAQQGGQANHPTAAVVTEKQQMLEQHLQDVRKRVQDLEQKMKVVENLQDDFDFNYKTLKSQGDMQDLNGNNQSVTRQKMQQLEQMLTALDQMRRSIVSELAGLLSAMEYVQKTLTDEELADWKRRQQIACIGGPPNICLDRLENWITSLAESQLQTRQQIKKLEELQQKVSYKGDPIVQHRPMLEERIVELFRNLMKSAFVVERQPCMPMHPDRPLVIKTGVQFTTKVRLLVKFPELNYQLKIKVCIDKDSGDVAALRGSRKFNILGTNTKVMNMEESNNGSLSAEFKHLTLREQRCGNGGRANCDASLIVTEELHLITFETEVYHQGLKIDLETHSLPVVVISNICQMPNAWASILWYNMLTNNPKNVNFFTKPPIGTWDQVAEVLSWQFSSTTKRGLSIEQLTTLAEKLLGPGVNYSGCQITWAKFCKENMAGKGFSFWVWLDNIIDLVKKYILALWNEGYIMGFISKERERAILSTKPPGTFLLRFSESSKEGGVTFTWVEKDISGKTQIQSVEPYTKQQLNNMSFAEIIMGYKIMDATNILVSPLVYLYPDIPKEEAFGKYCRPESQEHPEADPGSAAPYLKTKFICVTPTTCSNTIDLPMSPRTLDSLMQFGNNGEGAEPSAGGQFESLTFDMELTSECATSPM
# Myc proto-oncogene protein (Homo sapiens), sequence (P01106 whole entry, looked up, the tested form may be a part): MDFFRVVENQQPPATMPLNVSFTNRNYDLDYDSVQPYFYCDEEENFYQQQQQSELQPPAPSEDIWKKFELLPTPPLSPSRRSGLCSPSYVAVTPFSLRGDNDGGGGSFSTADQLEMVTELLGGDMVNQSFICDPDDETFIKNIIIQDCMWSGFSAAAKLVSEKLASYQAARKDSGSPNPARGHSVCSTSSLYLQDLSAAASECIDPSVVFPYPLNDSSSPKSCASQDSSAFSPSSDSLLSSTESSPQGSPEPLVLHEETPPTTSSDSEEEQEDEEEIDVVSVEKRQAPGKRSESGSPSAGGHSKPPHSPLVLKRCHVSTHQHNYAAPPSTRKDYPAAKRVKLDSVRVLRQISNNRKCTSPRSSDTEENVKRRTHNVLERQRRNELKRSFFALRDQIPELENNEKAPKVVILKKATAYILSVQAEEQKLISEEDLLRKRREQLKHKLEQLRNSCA
smiles,measurement,setting,value
CN(C)CCC(c1ccc(Cl)cc1)c1ccccn1 (stereo unspecified),outcome,[1],inactive
same,outcome,[2],inactive
same,outcome,[3],inactive
same,outcome,[4],inactive
same,outcome,[5],inactive
same,outcome,[6],inactive
same,outcome,[7],inactive
same,outcome,[8],inactive
same,outcome,[9],inactive
same,outcome,[10],inactive
same,outcome,[11],inactive
same,outcome,[12],inactive
same,outcome,[13],inactive
same,outcome,[14],inactive
same,outcome,[15],inactive
same,outcome,[16],inactive
CCOC(=O)CC(=O)OCC,outcome,[17],inactive
same,outcome,[1],inactive
same,outcome,[2],inactive
same,outcome,[18],inactive
same,outcome,[3],inactive
same,outcome,[19],inactive
same,outcome,[4],inactive
same,outcome,[5],inactive
same,outcome,[6],inactive
same,outcome,[7],inactive
same,outcome,[8],inactive
same,outcome,[9],inactive
same,outcome,[10],inactive
same,outcome,[11],inactive
same,outcome,[13],inactive
same,outcome,[14],inactive
Oc1ccc(Oc2ccccc2)cc1,outcome,[17],inactive
same,outcome,[2],inactive
same,outcome,[18],inactive
same,outcome,[3],inactive
same,outcome,[19],inactive
same,outcome,[4],inactive
same,outcome,[5],inactive
same,outcome,[6],inactive
same,outcome,[7],inactive
same,outcome,[8],inactive
same,outcome,[9],inactive
same,outcome,[10],inactive
same,outcome,[11],inactive
same,outcome,[12],inactive
same,outcome,[13],inactive
same,outcome,[14],inactive
same,outcome,[15],inactive
CCCCn1cc[n+](C)c1,outcome,[1],inactive
same,outcome,[20],inactive
same,outcome,[2],inactive
same,outcome,[18],inactive
same,outcome,[4],inactive
same,outcome,[5],inactive
same,outcome,[6],inactive
same,outcome,[7],inactive
same,outcome,[8],inactive
same,outcome,[9],inactive
same,outcome,[10],inactive
same,outcome,[11],inactive
same,outcome,[13],inactive
same,outcome,[15],inactive
same,outcome,[16],inactive
O=C1NC(=O)[C@@H]2CC=CC[C@H]12,outcome,[17],inactive
same,outcome,[1],inactive
same,outcome,[18],inactive
same,outcome,[3],inactive
same,outcome,[19],inactive
same,outcome,[4],inactive
same,outcome,[5],inactive
same,outcome,[6],inactive
same,outcome,[7],inactive
same,outcome,[8],inactive
same,outcome,[9],inactive
same,outcome,[10],inactive
same,outcome,[11],inactive
same,outcome,[12],inactive
same,outcome,[13],inactive
same,outcome,[14],inactive
same,outcome,[15],inactive
same,outcome,[16],inactive
O=C(O)Cc1c[nH]c2ccccc12,outcome,[17],inactive
same,outcome,[1],inactive
same,outcome,[18],inactive
same,outcome,[3],inactive
same,outcome,[19],inactive
same,outcome,[4],inactive
same,outcome,[5],inactive
same,outcome,[6],inactive
same,outcome,[7],inactive
same,outcome,[8],inactive
same,outcome,[9],inactive
same,outcome,[10],inactive
same,outcome,[11],inactive
same,AC50,[12],74.1 µM (active)
same,outcome,[13],inactive
same,outcome,[14],inactive
same,outcome,[15],inactive
c1ccc(CNc2ncnc3nc[nH]c23)cc1,outcome,[1],inactive
same,outcome,[20],inactive
same,outcome,[2],inactive
same,outcome,[3],inactive
same,outcome,[19],inactive
same,outcome,[4],inactive
same,outcome,[5],inactive
same,outcome,[6],inactive
same,outcome,[7],inactive
same,outcome,[8],inactive
same,outcome,[9],inactive
same,outcome,[10],inactive
same,outcome,[11],inactive
same,outcome,[13],inactive
same,outcome,[14],inactive
same,outcome,[15],inactive
same,outcome,[16],inactive
